Data on 40 compounds can be found in the supplement of paper PMC4206467.

This assay concerns Perkinsus marinus PRA240. Description: ATP content (proliferation) relative to DMSO control; higher = more parasite growth (less inhibition). The note with it: 20 µM; 4 days. As for the experimental part:
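Perkinsus marinus PRA240 trophozoites (2-5x10^6 cells/ml, 100 µl, 96-well) were exposed once to MMV Malaria Box compounds at 20 µM (0.1% DMSO) in triplicate. ATP content (ATPlite bioluminescence) was read at day 4 post-exposure and normalised to DMSO + cells control wells (100% activity). Compounds were identified by joining plate and well to the Malaria Box list.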
The compound `Cc1cc(NC(=O)c2cccc(C(F)(F)F)c2)n(-c2nc(-c3ccc4c(c3)OCO4)cs2)n1` returned an ATP content of 144%.

`CCCCOc1ccc(C(=O)Nc2cc(C)on2)cc1` gave an ATP content of 61.2%.

The compound `O=C1c2ccccc2-c2nnc(-c3ccc(Br)cc3)cc21` came in with an ATP content of 67.7%.

`COc1cccc(O)c1CN1CCC2(CCCN(Cc3ccc(F)cc3)C2)C1` (stereo not given) yielded an ATP content of 70.7%.

Turning to `CC(C)=CCN1CCC(C(=O)Nc2ccc(-c3nc4ccccc4[nH]3)cc2)CC1`, the ATP content came to 81.5%.

The compound `COc1ccc(C(=O)Nc2ccc(Cl)cc2C(=O)Nc2ccncc2)cc1` registered an ATP content of 106%.

Take `CC1=C(CC(=O)c2cccc([N+](=O)[O-])c2)C(=O)c2ccccc2C1=O`: the ATP content amounted to 136%.

Take `CC(O)(c1ccc(Cl)cc1)C(CN1CCCCC1)c1ccccc1` (stereo not given): the ATP content is 79.2%.

For the compound `CC(=O)c1sc(NC(=O)Nc2ccc(C)cc2C)nc1C`, the ATP content was 68.1%.

Turning to `Cc1ccc2cc3c(N)c4c(C)ccc(C)c4nc3nc2c1`, the ATP content was determined as 142%.

Turning to `CC(=O)c1ccc(NC(=O)CSc2nc(-c3ccccc3Cl)ns2)cc1`, the ATP content came out at 125%.

Take `COc1cccc(-c2nn(C)c3sc(C(=O)NCCN4CCN(c5ccccc5F)CC4)cc23)c1`: the ATP content is 89.7%.

Compound `CCN(CC)c1cc(C)c2cc(NC(=O)c3cccc(OC)c3)ccc2n1` registered an ATP content of 74%.

As to `Cc1[nH]c(-c2ccc(F)cc2)cc1C(=O)NC1CCN(Cc2ccccc2)CC1`, the ATP content came out at 108%.

In the case of `CCOC(=O)C1(Cc2ccccc2)CCN(Cc2cccc(OC)c2O)CC1`, the ATP content is 143%.

For `COc1ccc2c(c1OC)C(=O)N1c3ccccc3N=C(c3ccc(C)cc3)CC21` (stereo not given), the ATP content was determined as 155%.

`O=C(NC1CCCCC1)C(c1cccs1)N(CCc1ccccc1)C(=O)c1ccco1` (stereo not given) returned an ATP content of 101%.

`CCc1ccc(CNCC(O)c2ccccc2)cc1` (stereo not given) came in with an ATP content of 60.8%.

Turning to `CC(C)(C)c1ccc(C2CC3=Nc4ccccc4N(C(=O)c4ccccc4Cl)C(c4ccc(F)cc4)C3=C(O)C2)cc1` (stereo not given), the ATP content stood at 129%.

Take `COc1ccc(CNC(=O)c2cc3c(=O)n4ccccc4nc3n(CCc3ccccc3)c2=N)cc1`: the ATP content worked out at 107%.

Regarding `COc1ccccc1N1CCN(C(CNS(=O)(=O)c2ccc(Cl)cc2)c2cccnc2)CC1` (stereo not given), the ATP content stood at 111%.

In the case of `CN1CCN(c2c3c(c(C#N)c4nc5ccccc5n24)CCC3)CC1`, the ATP content is 140%.

Turning to `CC(C)c1ccc(CNCC(O)c2ccccc2)cc1` (stereo not given), the ATP content came out at 117%.

`c1ccc(CNc2nc(Nc3ccccc3)nc3ccccc23)cc1` displayed an ATP content of 75.4%.

In the case of `Cc1ccc(Cn2c(N3CCC(C(=O)NCc4cccs4)CC3)nc3ccccc32)cc1`, the ATP content was 106%.

In turn, `Cc1cc(NC(=O)c2ccc(-c3ccccc3)cc2)no1` yielded an ATP content of 69.1%.

`COc1ccc(C2Sc3ccccc3N=C3C2=C(O)c2ccccc23)cc1` (stereo not given) returned an ATP content of 46.2%.

`Cc1cc(N2CCN(C3CCCC3)CC2)n2c(nc3ccccc32)c1C#N` yielded an ATP content of 161%.

In turn, `CCOc1ccc(C=Cc2nc(=O)c3ccccc3o2)cc1` showed an ATP content of 14.6%.

`CCCCCCc1cc2cc(-c3nc4ccccc4[nH]3)c(=Nc3ccccc3C)oc2cc1O` came in with an ATP content of 121%.

`Oc1ccccc1CN1CCC2(CCCN(Cc3ccccc3F)C2)C1` (stereo not given) displayed an ATP content of 70.1%.

In turn, `COc1ccc(C2c3ccc4ccccc4c3Oc3ncn(CCCN(C)C)c(=N)c32)cc1` (stereo not given) yielded an ATP content of 202%.

Consider `Clc1ccc2[nH]c3c(NCCCN4CCOCC4)ncnc3c2c1`, for which the ATP content stood at 163%.

For `CCOc1cccc2sc(N(Cc3cccnc3)C(=O)C3CCCCC3)nc12`, the ATP content was found to be 79.5%.

`CC(C)CCNCC(O)Cn1c2ccccc2c2ccccc21` (stereo not given) yielded an ATP content of 140%.

Turning to `Cc1c(C)n(Cc2ccc(F)cc2)c2ccc(C(=O)NCc3ccco3)cc12`, the ATP content is 111%.

For the compound `COc1cccc(C(=O)NC(c2ccc(C)cc2)c2cc(Cl)c3cccnc3c2O)c1` (stereo not given), the ATP content is 39.5%.

Turning to `COCCn1c(C)nc2ccccc2c1=O`, the ATP content was found to be 130%.

Regarding `COc1ccc(-c2cc3c(nn2)-c2ccccc2C3=O)cc1`, the ATP content worked out at 32.7%.

`COc1cc2c3cc1Oc1c(OC)c(OC)cc4c1C(Cc1ccc(O)c(c1)Oc1ccc(cc1)CC3N(C)CC2)N(C)CC4` (stereo not given): the ATP content was determined as 144%.
